This is one part of a sample in which the strongest signals are shown more often than they occur.
What was measured:
Experiment in all cases: glycan array binding signal (z-score within array); higher = stronger binding
Settings in all cases: glycan notation: IUPAC condensed, linker removed
[1] = molecular target: Fuc(a1-2)Gal(b1-3)GalNAc(b1-4)[Neu5Ac(a2-3)]Gal(b1-4)Glc
In short: (§1)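 The binding signal is a Z-score computed within each array. Data were drawn from 3228 arrays in the Consortium for Functional Glycomics database, restricted to those with a known protein sequence. Scores were averaged over arrays of the same protein sequence at different concentrations or buffers, and over linkers, and negative values can be taken as non-binding.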

[2] = molecular target: Fuc(a1-2)Gal(b1-4)GlcNAc(b1-3)Gal(b1-4)GlcNAc(b1-3)Gal(b1-4)GlcNAc
In short: as §1

[3] = molecular target: Fuc(a1-2)Gal(b1-4)[Fuc(a1-3)]GlcNAc(b1-3)[Neu5Ac(a2-6)Gal(b1-4)GlcNAc(b1-6)]Gal(b1-4)Glc
In short: as §1

Fuc(a1-2)Gal6S(b1-4)Glc = molecular target: Fuc(a1-2)Gal6S(b1-4)Glc
In short: as §1

[4] = molecular target: Fuc(a1-2)Gal6S(b1-4)Glc6S
In short: as §1

[5] = molecular target: Fuc(a1-2)[Gal(a1-3)]Gal(b1-4)GlcNAc(b1-2)Man(a1-3)[Fuc(a1-2)[Gal(a1-3)]Gal(b1-4)GlcNAc(b1-2)Man(a1-6)]Man(b1-4)GlcNAc(b1-4)GlcNAc
In short: as §1

[6] = molecular target: Fuc(a1-2)[Gal(a1-3)]Gal(b1-4)GlcNAc(b1-2)Man(a1-3)[Fuc(a1-2)[Gal(a1-3)]Gal(b1-4)GlcNAc(b1-2)Man(a1-6)]Man(b1-4)GlcNAc(b1-4)[Fuc(a1-6)]GlcNAc
In short: as §1

[7] = molecular target: Fuc(a1-2)[GalNAc(a1-3)]Gal(b1-3)GlcNAc
In short: as §1

[8] = molecular target: Fuc(a1-3)[Gal(b1-4)]GlcNAc(b1-6)GalNAc
In short: as §1

Gal(a1-3)Gal = molecular target: Gal(a1-3)Gal
In short: as §1

[9] = molecular target: Gal(a1-3)[Gal(a1-4)]Gal(b1-4)GlcNAc
In short: as §1

Gal(b1-3)GalNAc = molecular target: Gal(b1-3)GalNAc
In short: as §1

[10] = molecular target: Gal(b1-3)GlcNAc(b1-6)GalNAc
In short: as §1

[11] = molecular target: Gal(b1-3)GlcNAc(b1-6)[Gal(b1-3)]GalNAc
In short: as §1

[12] = molecular target: Gal(b1-3)[GlcNAc(b1-6)]GalNAc
In short: as §1

[13] = molecular target: Gal(b1-3)[Neu5Ac(a2-6)]GalNAc
In short: as §1

[14] = molecular target: Gal(b1-4)GlcNAc(b1-2)Man(a1-6)[Man(a1-3)]Man(b1-4)GlcNAc(b1-4)GlcNAc
In short: as §1

[15] = molecular target: Gal(b1-4)GlcNAc(b1-2)[Gal(b1-4)GlcNAc(b1-4)]Man(a1-3)[GlcNAc(b1-4)][Gal(b1-4)GlcNAc(b1-2)Man(a1-6)]Man(b1-4)GlcNAc(b1-4)GlcNAc
In short: as §1

[16] = molecular target: Gal(b1-4)GlcNAc(b1-2)[Gal(b1-4)GlcNAc(b1-6)]Man(a1-6)[GlcNAc(b1-4)][Gal(b1-4)GlcNAc(b1-2)Man(a1-3)]Man(b1-4)GlcNAc(b1-4)GlcNAc
In short: as §1

[17] = molecular target: Gal(b1-4)GlcNAc(b1-3)Gal(b1-4)GlcNAc(b1-2)Man(a1-3)[Gal(b1-4)GlcNAc(b1-3)Gal(b1-4)GlcNAc(b1-2)Man(a1-6)]Man(b1-4)GlcNAc(b1-4)GlcNAc
In short: as §1

[18] = molecular target: Gal(b1-4)GlcNAc(b1-3)Gal(b1-4)GlcNAc(b1-6)[Gal(b1-3)]GalNAc
In short: as §1

[19] = molecular target: Gal(b1-4)GlcNAc(b1-6)[Gal(b1-3)]GalNAc
In short: as §1

Gal3S(b1-3)GlcNAc = molecular target: Gal3S(b1-3)GlcNAc
In short: as §1

GlcA(b1-3)Gal = molecular target: GlcA(b1-3)Gal
In short: as §1

[20] = molecular target: GlcNAc(b1-2)[GlcNAc(b1-4)]Man(a1-3)[GlcNAc(b1-4)][GlcNAc(b1-2)[GlcNAc(b1-6)]Man(a1-6)]Man(b1-4)GlcNAc(b1-4)[Fuc(a1-6)]GlcNAc
In short: as §1

[21] = molecular target: GlcNAc(b1-3)Gal(b1-4)GlcNAc(b1-6)[Gal(b1-3)]GalNAc
In short: as §1

[22] = molecular target: GlcNAc(b1-6)Gal(b1-4)GlcNAc
In short: as §1

Kdn(a2-3)Gal(b1-3)GalNAc = molecular target: Kdn(a2-3)Gal(b1-3)GalNAc
In short: as §1

[23] = molecular target: Neu5Ac(a2-3)Gal(b1-3)GalNAc6S
In short: as §1

[24] = molecular target: Neu5Ac(a2-3)Gal(b1-4)GlcNAc(b1-3)Gal(b1-4)GlcNAc(b1-6)[Gal(b1-3)]GalNAc
In short: as §1

[25] = molecular target: Neu5Ac(a2-3)Gal(b1-4)GlcNAc(b1-6)[Gal(b1-3)]GalNAc
In short: as §1

[26] = molecular target: Neu5Ac(a2-3)Gal(b1-4)[Fuc(a1-3)]GlcNAc(b1-3)Gal(b1-4)GlcNAc
In short: as §1

[27] = molecular target: Neu5Ac(a2-6)Gal(b1-4)GlcNAc(b1-2)[Neu5Ac(a2-6)Gal(b1-4)GlcNAc(b1-4)]Man(a1-3)[GlcNAc(b1-4)][Neu5Ac(a2-6)Gal(b1-4)GlcNAc(b1-2)[Neu5Ac(a2-6)Gal(b1-4)GlcNAc(b1-6)]Man(a1-6)]Man(b1-4)GlcNAc(b1-4)GlcNAc
In short: as §1

[28] = molecular target: Neu5Ac(a2-6)Gal(b1-4)GlcNAc(b1-3)Gal(b1-4)GlcNAc(b1-3)Gal(b1-4)GlcNAc
In short: as §1

[29] = molecular target: Neu5Ac(a2-6)Gal(b1-4)GlcNAc(b1-3)Gal(b1-4)GlcNAc(b1-6)[Gal(b1-3)]GalNAc
In short: as §1

[30] = molecular target: Neu5Ac(a2-6)Gal(b1-4)GlcNAc(b1-6)[Gal(b1-3)]GalNAc
In short: as §1

[31] = molecular target: Neu5Ac(a2-6)GalNAc(b1-4)GlcNAc
In short: as §1

[32] = molecular target: Neu5Ac(a2-8)Neu5Ac(a2-8)Neu5Ac(a2-3)[GalNAc(b1-4)]Gal(b1-4)Glc
In short: as §1

[33] = molecular target: Neu5Gc(b2-6)Gal(b1-4)GlcNAc
In short: as §1

B1: Fm1D (Escherichia coli) (protein)
chain: FSCNVDGGSSIGAGTTSVYVNLDPVIQPGQNLVVDLSQHISCWNDYGGWYDTDHINLVQGSAFAGSLQSYKGSLYWNNVTYPFPLTTNTNVLDIGDKTPMPLPLKLYITPVGAAGGVVIKAGEVIARIHMYKIATLGSGNPRNFTWNIISNNSVVMPTHHHHHH
In the case of B1, the “glycan array binding signal (z-score)” value [1] is reported as -0.146, the “glycan array binding signal (z-score)” value [2] is reported as -0.144 and the “glycan array binding signal (z-score)” value [3] is reported as -0.143. The “glycan array binding signal (z-score)” value (Fuc(a1-2)Gal6S(b1-4)Glc) was -0.149, the “glycan array binding signal (z-score)” value [4] was -0.14 and the “glycan array binding signal (z-score)” value [5] was -0.142. For the same binder, the “glycan array binding signal (z-score)” value [6] was -0.143, the “glycan array binding signal (z-score)” value [7] was -0.146 and the “glycan array binding signal (z-score)” value [8] was -0.139. The “glycan array binding signal (z-score)” value (Gal(a1-3)Gal) was -0.142, the “glycan array binding signal (z-score)” value [9] was -0.125 and the “glycan array binding signal (z-score)” value (Gal(b1-3)GalNAc) was 2.2. The “glycan array binding signal (z-score)” value [10] was -0.12, the “glycan array binding signal (z-score)” value [11] was 3.7 and the “glycan array binding signal (z-score)” value [12] was 4.94. The “glycan array binding signal (z-score)” value [13] was 3.04, the “glycan array binding signal (z-score)” value [14] was -0.144 and the “glycan array binding signal (z-score)” value [15] was -0.147. The “glycan array binding signal (z-score)” value [16] was -0.151, the “glycan array binding signal (z-score)” value [17] was -0.138 and the “glycan array binding signal (z-score)” value [18] was 3.82. The “glycan array binding signal (z-score)” value [19] was 10.7, the “glycan array binding signal (z-score)” value (Gal3S(b1-3)GlcNAc) was -0.132 and the “glycan array binding signal (z-score)” value (GlcA(b1-3)Gal) was -0.143. For the same binder, the “glycan array binding signal (z-score)” value [20] was -0.144, the “glycan array binding signal (z-score)” value [21] was 4.57 and the “glycan array binding signal (z-score)” value [22] was -0.134. The “glycan array binding signal (z-score)” value (Kdn(a2-3)Gal(b1-3)GalNAc) was -0.14, the “glycan array binding signal (z-score)” value [23] was -0.141 and the “glycan array binding signal (z-score)” value [24] was 1.11. The “glycan array binding signal (z-score)” value [25] was 5.29, the “glycan array binding signal (z-score)” value [26] was -0.14 and the “glycan array binding signal (z-score)” value [27] was -0.142. The “glycan array binding signal (z-score)” value [28] was -0.146, the “glycan array binding signal (z-score)” value [29] was 11.5 and the “glycan array binding signal (z-score)” value [30] was 3.09. The “glycan array binding signal (z-score)” value [31] was -0.144, the “glycan array binding signal (z-score)” value [32] was -0.152 and the “glycan array binding signal (z-score)” value [33] was -0.143.
